Results taken from PubChem BioAssay (NCI).
Several values for one entry are separate records, joined by “and”; a condition that tells them apart may be missing. Equal values may be shown once. Compounds without any hit were thinned out: in the full panel of roughly 83,000, 20% have a hit.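 Growth was measured after 48 h exposure to one concentration of compound in 96-well plates. Values under 10 count as active.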 Activity calls are given as the source filed them.

Tested on: HL-60(TB) leukemia
Test: NCI-60 one-dose screen, 48 h (100 = growth as untreated, 0 = no growth, -100 = all killed)
Conditions: 10 µM unless noted

Row | Compound | growth
1 | Cc1ccc(-c2nnc(COc3ccc(-c4nnc(N)s4)cc3)o2)cc1 | 96.4% (inactive)
2 | O=C(Nc1nc2ccccc2s1)c1ccc(F)cc1 | 111% (inactive)
3 | Cn1c2c(cc(S(=O)(=O)c3ccccc3)c1=O)CCc1c-2cnn1-c1ccccc1Cl | 95.3% (inactive)
4 | O=C(/C=C\c1ccc(Cl)c(Cl)c1)c1ccccc1 | 59.3% (inactive) and 99.9% (inactive)
5 | C/C(Cc1ccc(Cl)cc1)=C(/c1ccc(Cl)cc1)c1ccc(OCCN(C)C)cc1 | -10.1% (active)
6 | CCOC(=O)CSc1nnc(-c2cc3c([nH]c4ccccc43)c(-c3cccc(O)c3)n2)n1-c1ccc(C)cc1 | 45.3% (inactive)
7 | CCN(CC)CC(=O)Nc1c(C)cc(C(=O)NN)cc1C | 65.2% (inactive)
8 | Fc1ccc(-c2cn3c(nc4ccccc43)c(-c3ccccc3)n2)cc1 | 99.8% (inactive)
9 | O=C(Cn1c2c(c3ccccc31)CCCC2)Nc1ccc(-c2nc3ccccc3s2)cc1 | 99.1% (inactive)
10 | O=C(Nc1ccccc1Cl)Oc1ccc(-c2ccccc2)cc1 | 97.4% (inactive)
11 | O=C1N/C(=N\c2nnc(-c3ccc(O)cc3)s2)S/C1=C\c1ccccc1O | 104% (inactive)
12 | Cc1cc(O)c2c(c1)C[C@H]1[C@@H]3CC[C@H]4CC(=O)CC[C@]4(C)[C@H]3CC(=O)[C@]21C | 73.9% (inactive)
13 | Cc1cc(Nc2cccc(C(F)(F)F)c2)n2c(nc3ccccc32)c1C#N | 31.8% (inactive)
14 | CCS(=O)(=O)c1cc(=O)[nH]c(=O)[nH]1 | 117% (inactive)
15 | CCOC(=O)C1=C(NC)OCC1=O | 91.7% (inactive)
16 | O=C(Nc1cccc(-n2cc(-c3ccncc3)c(-c3ccc(O)c(Cl)c3)n2)c1)Nc1cccc(C(F)(F)F)c1 | -11.6% (active)
17 | C/C=C\COc1cc(C)c(Cl)cc1Cl | 105% (inactive)
18 | NC1=NC(c2ccccc2)C2=C(N1)/C(=C/c1ccccc1)CCC2 (stereo not given) | 80.7% (inactive)
19 | Cn1c(=O)c2c(nc3n2CCN(CCc2ccc(OCCN4CCOCC4)cc2)C3)n(C)c1=O | 101% (inactive)
20 | Nc1ncnc2c1ncn2C1OC(CO)C(O)C1O (stereo not given) | 65.5% (inactive) and 84.5% (inactive) and 105% (inactive)

Row | Compound | growth
21 | COC1C[C@H](O[C@@H]2C[C@H](O[C@@H]3C[C@H](O[C@@H]4C(=O)c5c(cc6cc(O[C@H]7C[C@@H](O[C@H]8C[C@@H](O)[C@H](O)C(C)O8)[C@H](O)C(C)O7)c(C)c(O)c6c5O)C[C@H]4C(OC)C(=O)[C@@H](O)[C@@H](C)O)OC(C)[C@H]3O)OC(C)[C@@H]2O)OC(C)[C@@H]1O (stereo not given in full) | -0.253% (active)
22 | c1ccc(N2N=C(c3cccc(Nc4ccncc4)c3)CC2c2ccc3c(c2)OCO3)cc1 (stereo not given) | -21.1% (active)
23 | COc1ccc(CN2c3ccccc3Sc3ccccc32)cc1F | -7.46% (active)
24 | CN(C)c1ccc2nc3ccc(=[N+](C)C)cc-3sc2c1 | 0.249% (active) and -38.6% (active) and 19.8% (inactive)
25 | CNc1cc(-c2cccc(OC(F)(F)F)c2)nc2ccc(N3CCCC3)cc12 | -43% (active) and -44.1% (active) and 1.92% (active)
26 | Cc1ccccc1N=C(c1ccccc1)C1C(=O)c2ccccc2C1=O | 78.5% (inactive)
27 | O=c1c(/C=C/c2ccco2)nnc(SCCN2CCOCC2)n1/N=C/c1ccc([N+](=O)[O-])cc1 | 87.9% (inactive)
28 | O=S(=O)(NCCCNc1nccc(-c2c(-c3ccc(F)c(O)c3)nc3occn23)n1)c1ccccc1 | 84.3% (inactive)
29 | Cc1nn(-c2ccccc2)c2nc(C)n(-c3ccc(Br)cc3)c(=O)c12 | -5.26% (active)
30 | COc1ccccc1/C=C/C(=O)/C=C/c1ccccc1OC | 15.1% (inactive) and 18.7% (inactive)
31 | CCC(=O)Oc1ccc(OCc2ccccc2)cc1 | 35.9% (inactive) and 84.2% (inactive)
32 | O=C(C=P(c1ccccc1)(c1ccccc1)c1ccccc1)c1ccc(Br)cc1 | 8.84% (active)
33 | COc1ccccc1/C=N\N=C(N/N=C/c1ccccc1OC)N/N=C/c1ccccc1OC | 31.3% (inactive) and 41.7% (inactive)
34 | O=C(Nc1ccncc1)C(=O)c1cn(S(=O)(=O)c2ccc(Br)cc2)c2ccccc12 | 15.3% (inactive)
35 | Cc1ccc(OC(=O)c2ccc(Cl)cc2)cc1 | 124% (inactive)
36 | CN1CCN(Cc2ccc(NC(=O)c3cnc(F)c(C#Cc4cnc(N)c5ncccc45)c3)cc2C(F)(F)F)CC1 | -9.84% (active)
37 | COc1ccc(/C=C/C(=O)c2cccc(OCCCCOc3cccc(C(=O)/C=C/c4ccc(OC)c(OC)c4)c3)c2)cc1OC | 68.6% (inactive)
38 | COC(=O)C(=C\c1ccc2c(c1)OCO2)/C(=C/c1ccc2c(c1)OCO2)C(=O)OC | 112% (inactive)
39 | CC1=C/C(=C(\c2ccc(N(C)C)cc2)c2ccc([N+](C)(C)C)cc2)C=CC1=[N+](C)C | 98.6% (inactive)
40 | O=C(Nc1ccc(CN2CCOCC2)cc1)c1ccc(-c2cc(Cl)ccc2Cl)o1 | 28.8% (inactive)
